# In the library only some 4% were active in any assay of this set; here they are far more common.
# KKLEB tox: cytotoxicity in KKLEB CF airway cells, primary screen, cytotoxicity control for CF NF-kB inhibitor project, cell-based, uHTS, fluorescence assay plates. KKLEB CF airway cells viability, ATPlite luminescence, overnight; stronger effect = lower value; cells stimulated with P. aeruginosa culture filtrate. activity change (cytotoxicity), % at 5 µM. actives 0.36% (n = 360,000). AID 602141, 2011;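 active = corrected activity change at or below -50% at 5 µM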
# Peg3 promoter: Peg3 promoter-driven luciferase inhibitors, primary screen, cell-based, HeLa, luciferase luminescence; HeLa PEG-Prom luciferase reporter, overnight; inhibition, % at 20 µM; actives 1.7% (n = 360,000);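 active = inhibition of at least 50% at 20 µM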
# CF NFkB block: inhibitors of PAF-induced NF-kB signaling, primary screen, cell-based, GFP fluorescence, uHTS; KKLEB NF-kB-GFP reporter, GFP fluorescence overnight; inhibition, % at 5 µM; actives 0.86% (n = 360,000); AID 588850, 2011;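 active = at least 50% inhibition at 5 µM, scaled per plate between neutral and stimulator controls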;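 also: PAF is a Pseudomonas aeruginosa culture filtrate used as stimulus; plate controls were PAF-stimulated DMSO wells for no effect and unstimulated DMSO wells for full effect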
# TROY NFkB inh: inhibitors of TROY-driven NF-kB signaling, primary screen, Q293 LMP1-TROYcd cells, NF-kB luciferase, uHTS; actives 0.98% (n = 360,000); inhibition, % at 10 µM; AID 1347056, 2019; Q293 LMP1-TROYcd NF-kB luciferase reporter, 4 h;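 active = compounds whose plate-normalised and pattern-corrected inhibition of the luciferase reporter signal at the single screening dose is 50% or more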
# TWEAK Fn14 block: inhibitors of TWEAK-Fn14 signaling, primary screen, luciferase reporter cells, uHTS; TWEAK-stimulated Fn14 reporter cells, luciferase luminescence, 8 h; inhibition, % at 10 µM; actives 2% (n = 360,000); in the data active = inhibition above about 50%
# HIF-2a block: HIF-2a reporter inhibitors, primary screen, luminescence, 786-0 RCC cells. 786-0 RCC cells HIF-2a reporter, luciferase luminescence, overnight. inhibition, % at 18.8 µM. actives 0.72% (n = 360,000). AID 624352, 2012;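 active = inhibition of the luminescence signal of 40% or more relative to plate controls, in a single-dose primary screen at 18.75 µM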
# Starred values were filed as active, the others as inactive; x = no result shown.
SMILES,KKLEB tox,Peg3 promoter,CF NFkB block,TROY NFkB inh,TWEAK Fn14 block,HIF-2a block
COc1ccc([C@@]2(C(C)C)ON(c3ccccc3C(F)(F)F)C2=O)cc1,0,62*,53*,-19,9,7
Cc1cc(C)n(-c2ccc3cccc(NS(C)(=O)=O)c3n2)n1,3,59*,10,2,-3,14
Cc1cccc(NC(=O)COc2coc(CN3CCc4ccccc4C3)cc2=O)c1,0,-5,-38,-3,0,-4
Cc1ccc(C2CC(=O)c3cnc(N4CCN(c5ccccc5)CC4)nc3C2)cc1 (configuration not stated),6,1,-5,47,58*,12
COc1ccccc1Nc1nc(-c2ccccc2)nc2ccccc12,-2,16,-19,15,5,-1
COc1cc(C(=S)N2CCOCC2)ccc1OC(=O)c1cc([N+](=O)[O-])cc([N+](=O)[O-])c1,-10,-9,6,16,-11,17
Nc1ccc(-c2nc3ccc(-c4nc5ccccc5o4)cc3[nH]2)cc1,-76*,73*,37,-34,31,-275
CCOc1ccc(-n2nnnc2-c2nc3ccccc3s2)cc1,-70*,-74,70*,62*,74*,-65
COC(=O)c1sccc1NC(=O)Nc1ccc(C)cc1,11,-68,-3,-23,-7,-144
O=C(CN1CCN(Cc2ccccc2Cl)C1=O)NCCCN1CCOCC1,0,9,2,22,7,7
NC(=O)c1ccc(NC(=O)c2ccc(COc3ccccc3Br)cc2)cc1,4,-90,-24,-41,-15,-79
CC(CNS(=O)(=O)c1ccc2c(c1)NC(=O)CCS2)c1ccccc1 (configuration not stated),17,22,-25,8,2,11
CCOC(=O)c1sc2nc3c(cc2c1N)COC(C(C)C)C3 (configuration not stated),4,-154,-1,66*,85*,-94
CCOC(=O)[C@]12CCCC=C1N(Cc1ccc(Cl)cc1Cl)C(=O)[C@H](CC(=O)N1CCSCC1)C2,x,x,x,-7,0,7
CSc1ncccc1C(=O)N1CCN(S(=O)(=O)c2ccc3c(c2)OCCO3)CC1,4,-6,14,-9,-12,7
CCN1CCN(c2nc(-c3ccccc3Cl)nc3ccccc23)CC1,3,11,10,-10,68*,4
CC(=O)Nc1ccc(NC(=O)CSc2ccc(-c3ccc(-n4ccnc4)cc3)nn2)cc1,-18,-3,-6,-15,-15,-10
COc1cc(/C=C/C(=O)OCC(=O)NC(C)c2ccccc2)cc(OC)c1OC (configuration not stated),9,3,2,1,57*,-2
Cc1ccc(OCC(=O)c2cc(C)n(CC(F)(F)F)c2C)c([N+](=O)[O-])n1,6,-13,4,18,23,-37
c1ccc(OCCNc2nc(NCC3CC3)nc3cc(-c4ccccc4)sc23)cc1,-29,47,15,-35,31,-218
Clc1ccc(-c2nnc(CSc3nnc(-c4cccs4)n3Cc3ccccc3)o2)cc1,4,46,-1,48,64*,18
Cc1cc(O)cc(O)c1-c1onc(C(F)(F)F)c1-c1cscn1,12,16,5,x,52*,9
CCCn1c(=O)c(C(=O)Nc2ncccc2O)c(O)c2ccccc21,6,-1,16,43,87*,8
O=C(Nc1ccccn1)c1ccc(-c2ccccc2)cc1,-55*,1,-15,54*,89*,11
O=C1CSC(=NC(=O)c2ccccc2)N1,4,12,-4,-3,69*,-24
SMILES,KKLEB tox,Peg3 promoter,CF NFkB block,TROY NFkB inh,TWEAK Fn14 block,HIF-2a block
CC(=O)c1ccc(NC(=S)Nc2ccc(N3CCOCC3)cc2)cc1,19,-11,4,51*,38,-23
N#Cc1c([N+](=O)[O-])cc([N+](=O)[O-])cc1S(=O)(=O)Cc1ccccc1,-62*,98*,82*,52*,43,94*
Cc1ccccc1Cn1nnc2c1C(=O)c1ccccc1C2=O,0,2,39,50*,9,-31
COc1ccc(CN2C(=O)C(C)=C(C)C2OC)cc1 (configuration not stated),4,18,-6,-2,90*,22
O=C(Nc1ccc(Nc2ccccc2)cc1)c1ccc(Cl)c([N+](=O)[O-])c1,10,-27,-17,22,-8,2
FC(F)Sc1ccc(NC(=S)NCc2ccccc2)cc1,-4,-47,-6,37,19,-114
NC(=O)CSc1nc(-c2ccccc2)nc2ccccc12,-4,7,-41,-10,16,-3
CCC(=O)Nc1c(C#N)c2nc3ccccc3nc2n1-c1ccc(C)cc1,2,18,20,3,13,24
O=[N+]([O-])c1cc2c(cc1/C=N/NS(=O)(=O)c1ccc(Br)cc1)OCO2,-6,12,1,-3,-4,14
OCCN1CCN(c2ncnc3c2c(-c2ccccc2)cn3-c2ccc(Br)cc2)CC1,-9,35,14,10,-11,17
COc1ccc(N(C(=O)Cc2cccs2)C(C(=O)NC2CCCC2)c2ccncc2)cc1 (configuration not stated),-3,-4,3,-49,14,-11
O=C(CN1CCN(S(=O)(=O)c2ccccc2)CC1)NC(=O)NCc1ccco1,18,11,-20,-10,94*,11
O=C1C(C=NCCCN2CCOCC2)=C(O)c2ccccc21,5,-31,-5,58*,21,-112
CC/C(=N/Nc1cccc(C)c1)c1cnnc(SC)n1,-52*,37,55*,-33,-52,9
O=C(OCC(=O)c1c[nH]c2ccccc12)c1cccc(S(=O)(=O)N2CCCCCC2)c1,0,18,8,1,52*,-2

# Screens as filed in PubChem BioAssay.
